# Only some compounds are listed: those with a hit (about 3.5% of all), similar ones and a draw of the others.
# mHTT CaM bind – mutant huntingtin-calmodulin interaction inhibitors – biochemical, AlphaScreen, primary screen; P42858; AlphaScreen His-mHTT/GST-CaM binding, luminescence; inhibition, % at 15 µM; 3.6% of 190,000 active; AID 1671202, 2021;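 further: 0% = both proteins with DMSO and 100% = one protein alone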
# Pf apPOL block – Pf-apPOL inhibitors, biochemical, fluorescence | Plasmodium falciparum apicoplast DNA polymerase (apPOL) | inhibition, % at 10 µM | Recombinant Pf-apPOL, molecular beacon fluorescence, 1.5 h | 0.25% of 210,000 active
# An asterisk follows results filed as active; x = no result shown. No stated cut-off is given here; in the data, active means inhibition above about 50%; inactive means the rest.
SMILES,mHTT CaM bind,Pf apPOL block
Cc1ccc(NC(=O)Cn2nc(N(C)C)c3ccccc3c2=O)cc1Cl,80*,-1
Cc1cccc(NC(=O)C2CC(=O)N(CCc3c[nH]c4ccc(Cl)cc34)C2)c1C (centres undefined),71*,7
c1ccc(NC(c2ccccc2)c2ccncc2)cc1 (centres undefined),5,-2
O=C(NCc1cnccn1)c1ccnc(N2CCNC(c3ccccc3)C2)c1 (centres undefined),70*,1
CC1CCN(c2ccc(-c3noc(CCC(=O)Nc4cccc(F)c4)n3)cc2)CC1,6,-2
Cc1ccc(C2CCCN2C(=O)Cc2cccc(F)c2)cc1 (centres undefined),2,-8
COc1ccccc1C(=O)NC1CCc2[nH]c3c(C)cc(Cl)cc3c2C1 (centres undefined),92*,-3
Cc1c(C)n(CC(O)CNC2CCCCC2)c2ccccc12 (centres undefined),3,0
Cc1ccc(C2=NC(C(C)C)NC(c3cc(Br)ccc3O)C2)cc1 (centres undefined),27,-3
CCn1cc2c3c(cccc31)CN(C(=O)NCc1cccc(OC)c1)CC2,6,5
CCC(=O)N(C)CC(=O)N1N=C(c2cccs2)CC1c1ccc(C)cc1 (centres undefined),14,-2
COc1ccc(C(=O)N/C(=C/c2ccc3c(c2)OCO3)C(=O)N2CCCCC2)cc1,2,4
COc1ccccc1-c1cn[nH]c1-c1ccc(OCC=C(C)C)cc1O,68*,-3
Cc1cc(C)c(S(=O)(=O)N2CCCC(C)(C(=O)NCc3ccccc3)C2)c(C)c1 (centres undefined),59*,-1
COc1ccc(NC(=O)C2CCN(c3cc(=O)n(C)c(=O)n3C)CC2)cc1OC,39,0
N=c1oc2c(Cl)cc(Cl)cc2cc1C(N)=O,91*,-2
CCOc1nc(N=C(N)N)nc2c(C)cccc12,65*,3
COc1ccc(-c2cc3ccc(OC(=O)C(C)C)cc3oc2=O)c(OC)c1,78*,-1
O=C1C(=Cc2ccc(Br)cc2)Oc2c1ccc1c2CN(Cc2cccnc2)CO1,83*,-31
Cc1cccc(NC(=O)Nc2nccn(-c3ccccc3)c2=O)c1,5,-3
CS(=O)(=O)c1cccc(S(=O)(=O)N2CCN(c3cccc(Cl)c3)CC2)c1,2,-2
CC(=O)Nc1c2ccc([N+](=O)[O-])cc2n2c(C)nc3ccc(Cl)cc3c12,-2,-5
CC(NCCN)c1ccccc1 (centres undefined),-1,-9
CCn1c(=O)c([N+](=O)[O-])c(N2CCN(CCO)CC2)c2ccccc21,-1,-11
Cc1ccnc(N2CCCC(C(=O)N3CCN(c4ncccn4)CC3)C2)n1 (centres undefined),-3,-6
SMILES,mHTT CaM bind,Pf apPOL block
COc1cccc(-c2nc(C3CCN(C(=O)Cc4c[nH]c5ccccc45)CC3)no2)c1,65*,-3
Cn1cccc1CN1CCC(c2nc(-c3ccccc3)no2)C1 (centres undefined),50*,2
O=C(c1ccc(N2CCNC(c3ccccc3)C2)nc1)N1CCCC1 (centres undefined),7,-4
O=C(Nc1nnc(-c2cc(Cl)sc2Cl)o1)C1COc2ccccc2O1 (centres undefined),81*,-186
CCN1CCC2(CC1)N=C(c1ccc(C)c(C)c1)CC(c1cc(Cl)ccc1O)N2 (centres undefined),15,-4
COc1ccc(CNC(=O)c2cnn3c(C)c(Cc4cc(C)ccc4C)c(C)nc23)cc1,-1,-4
CC(=NNC(=S)NC1CCCCC1)c1sc(-c2cccs2)nc1C,x,2
Cc1[nH]c2ccccc2c1SCCNC(=O)COc1ccc(Cl)cc1,84*,-9
Cc1ccc(NC(=O)N2CCn3cccc3C2Cc2ccccc2)cc1F (centres undefined),4,3
CN(C)c1ccc(N=C2C=CC(=O)C=C2)cc1,95*,x
COc1cc([N+](=O)[O-])cc2c1OC1(C=C2)N(C)c2ccc([N+](=O)[O-])cc2C1(C)C (centres undefined),13,1
CC1CCCN(C(=O)C2(c3ccc(NC(=O)C4CC4)cc3)CCCCC2)C1 (centres undefined),-9,-4
COc1ccccc1/C=C/C=C1/N=C(c2cccc([N+](=O)[O-])c2C)OC1=O,14,-3
OCCCn1c(-c2ccc(Br)cc2)csc1=Nc1ccccc1,59*,5
CCC1CN2C=NC(N3CCN(C(=O)Nc4ccc(C)cc4)CC3)=CC2=N1 (centres undefined),-2,-5
COc1ccc(OC)c(N2CCN(Cc3ccccc3F)C(C)C2=O)c1 (centres undefined),22,0
Cc1ccc(NC(=O)c2csc(-c3ccc(C)n3C)n2)c(C)c1,-5,1
Clc1ccc(CSc2nc3ccccc3n2Cc2ccc(Cl)cc2Cl)c(Cl)c1,x,-10
Cc1cccc(N2C(=O)c3cccnc3C2CC(=O)N2CCCCCC2)c1 (centres undefined),-2,-4
O=[N+]([O-])c1ccc(C2Nc3c(cccc3C(F)(F)F)C3C=CCC32)cc1 (centres undefined),13,-5
CC(C)(C)N=C1Nc2ccccc2NC12CCCN(S(=O)(=O)c1cccnc1)C2 (centres undefined),42,-14
OCCCn1c(-c2ccc(F)cc2)csc1=Nc1ccc(Cl)cc1,87*,-4
Cc1ccc(CNC(=O)c2cc(-c3ccc(Br)s3)nc3ccccc23)o1,96*,-6
CN(C)c1ccc2c(c1)OC(N)=C(C#N)C2c1cc(Br)cs1 (centres undefined),53*,-5
COc1cc(OC)c(-n2nnc(-c3nc(-c4ccccc4OC)cs3)c2N)cc1Cl,9,-9
SMILES,mHTT CaM bind,Pf apPOL block
CN1CCN(c2ccc(C(=O)c3ccc(Br)cc3)cc2[N+](=O)[O-])CC1,57*,4
Cn1c(/C=C/c2ccc([N+](=O)[O-])o2)nc2ccccc2c1=O,3,-4
O=C(Nc1ccc(NC(=O)c2ccc(Cl)cc2Cl)cc1Cl)c1ccco1,3,-6
CC1CCN(C(=O)C2c3ccccc3CCN2CC(=O)Nc2ccc(Cl)cc2)CC1 (centres undefined),62*,-4
CN(C)C(CNC(=O)c1ccc(Br)o1)c1cn(C)c2ccccc12 (centres undefined),-10,-8
CCC(=O)Nc1ccc(S(=O)(=O)N2CCCC2C(=O)NCc2csc(C)n2)cc1 (centres undefined),1,-1
COc1ccc(C2=NN3C(C2)c2ccccc2OC32CCCCC2)cc1OC (centres undefined),45,-8
COc1ccc(C(=O)N2CCCC3(C2)Nc2ccccc2NC3=NC(C)(C)C)c(OC)c1 (centres undefined),41,8
Cc1ccc(NC(=O)CN(C)S(=O)(=O)c2ccc3[nH]c4c(c3c2)CCCC4)c(Cl)c1,43,-5
COc1ccc(NC(=O)COc2cc(C)cc(C)c2C)c(OC)c1,-6,-2
NNC(=O)c1nc[nH]c1C(=O)Nc1ccccc1,81*,-7
Clc1cccc(Cl)c1CNc1ccc2c(c1)OCO2,69*,-3
O=c1c(C=NC2CCS(=O)(=O)C2)c(N2CCOCC2)nc2ccccn12 (centres undefined),2,3
CC(C)CN1CCN(C(=O)c2cc3cn(C(C)C)cc3s2)CC1,15,-8
COc1ccc(C2CC(=O)Nc3n[nH]c(-c4ccc(Cl)cc4)c32)c(OC)c1 (centres undefined),39,-3
COc1cccc(C2CC(c3cccc(Br)c3)Nc3nnnn32)c1OC (centres undefined),32,-2
